From PubChem BioAssay (NCATS)
Several values for one entry are separate records, joined by “and”; a condition that tells them apart may be missing. Equal entries are not always repeated. Records with an inconclusive call do not appear. Where a call stands in place of a potency, no number is given. Activity calls are given as the source filed them. Unless noted, calls follow the shape of the full dose curve.

Experiments:
[1] = Primary qHTS for inhibitors of SARS-S pseudo-typed particle cell entry (AID 1479145); also: nearly all actives have a fitted effect of over 45% in size; also: potency is read from the fitted curve at half-maximal effect
[2] = Primary qHTS for Huh7 cytotoxicity: counterscreen for inhibitors of MERS-S pseudotyped particle cell entry (AID 1479147); also: potency is read from the fitted curve at half-maximal effect
[3] = Primary qHTS for inhibitors of MERS-S pseudo-typed particle cell entry (AID 1479149); also: nearly all actives have a fitted effect of over 60% in size; also: potency is read from the fitted curve at half-maximal effect
[4] = Primary qHTS for Vero E6 cytotoxicity: counterscreen for inhibitors of SARS-S pseudo-typed particle cell entry (AID 1479150)
[5] = Primary qHTS for inhibitors of La Crosse Virus (LACV) - induced cell death in SH-SY5Y cells (AID 1508616; active = well fitted curve in the direction sought with a large enough effect; an effect the other way counts as inactive or inconclusive;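 also: top concentration of the series differs between compounds; higher means more rescue of cells from virus-induced death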)
Method in brief: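 Rescue of virus-induced death was read as ATPLite luminescence after 6 days at 37C, scaled between DMSO wells with LACV and without virus. Cells were SH-SY5Y, 6000/well, infected at 0.01 MOI after compound addition.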

[6] = molecular target: Calcium and integrin-binding protein 1 (Homo sapiens) (UniProt Q99828); experiment: Primary qHTS for Identification of Calcium Integrin Binding Protein 1 (CIB1) Competitor (AID 1508620; active = well fitted curve in the direction sought with a large enough effect; an effect the other way counts as inactive or inconclusive;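 also: GST tagged CIB1 binding a fluorescein labelled alphaIIb integrin peptide tracer; top concentration of the series differs between compounds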)
Chain of Calcium and integrin-binding protein 1 (Homo sapiens) (Q99828 whole entry, looked up): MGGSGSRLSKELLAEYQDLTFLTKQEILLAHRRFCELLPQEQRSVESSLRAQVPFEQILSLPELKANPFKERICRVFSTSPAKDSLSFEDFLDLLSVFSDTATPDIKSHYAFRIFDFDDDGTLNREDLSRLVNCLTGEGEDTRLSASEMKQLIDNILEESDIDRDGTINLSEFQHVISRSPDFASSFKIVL
Method in brief: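 CIB1-GST (1 uM final) and compound incubated 15 min at room temperature before adding FITC-alphaIIb peptide tracer (100 nM final). Competition for binding read by fluorescence polarization (ex 480, em 540) after another 15 min at room temperature.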

[7] = Primary qHTS for small molecule stabilizers of the endoplasmic reticulum resident proteome: Secreted ER Calcium Modulated Protein (SERCaMP) assay (AID 1508630; active = well fitted curve in the direction sought with a large enough effect; an effect the other way counts as inactive or inconclusive)
Method in brief: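 The SH-SY5Y reporter protocol was run at 3 concentrations up to 38.3 uM (primary) or 11 concentrations (follow-up): 16 h compound, 100 nM thapsigargin for 4 h, then extracellular luciferase luminescence.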

[8] = A High-Content qHTS Against Drug Library for the Identification of Small Molecules that Inhibit DYT1 Early Onset Primary Dystonia-Associated Cell Pathology (AID 1645839); also: series mostly up to about 46 µM
Method in brief: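 High-content imaging quantified EGFP-TorsinA mislocalization in HEK293-derived cells inducibly expressing DYT1 mutant torsinA, after 48 h exposure to compound given together with tetracycline induction. Cell count served as a toxicity channel alongside %pathology.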

[9] = molecular target: Cytochrome P450 2D6 (Homo sapiens) (UniProt P10635); experiment: Cytochrome P450 family 2 subfamily D member 6 (CYP2D6) small molecule antagonists: luciferase biochemical (cell-free) qHTS assay (AID 1645840; active = well fitted curve in the direction sought with a large enough effect in the repeat runs; an effect the other way counts as inactive or inconclusive; also: nearly all actives have a fitted effect of over 55% in size; also: potency is read from the fitted curve at half-maximal effect)
Chain of Cytochrome P450 2D6 (Homo sapiens) (P10635 whole entry, looked up): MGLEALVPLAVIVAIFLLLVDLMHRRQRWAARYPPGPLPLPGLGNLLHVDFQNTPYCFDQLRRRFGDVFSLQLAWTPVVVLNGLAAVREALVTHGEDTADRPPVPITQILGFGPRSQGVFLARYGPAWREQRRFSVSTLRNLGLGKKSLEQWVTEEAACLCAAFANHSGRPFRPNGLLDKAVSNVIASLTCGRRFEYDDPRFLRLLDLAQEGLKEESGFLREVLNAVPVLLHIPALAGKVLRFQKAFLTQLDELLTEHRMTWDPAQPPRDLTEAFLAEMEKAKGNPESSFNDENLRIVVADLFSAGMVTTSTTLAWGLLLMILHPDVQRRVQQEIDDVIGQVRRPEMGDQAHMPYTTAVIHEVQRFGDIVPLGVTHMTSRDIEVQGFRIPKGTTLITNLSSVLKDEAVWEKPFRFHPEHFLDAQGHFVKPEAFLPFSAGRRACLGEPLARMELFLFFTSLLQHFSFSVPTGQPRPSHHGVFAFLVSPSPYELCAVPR
Method in brief: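 P450-Glo CYP2D6 system: proluciferin substrate converted by enzyme to luciferin, read by luminescence proportional to activity. Enzyme-substrate mix with compound 10 min at room temperature, then NADPH regeneration 1 h before detection reagent.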

[10] = molecular target: Cytochrome P450 3A4 (Homo sapiens) (UniProt P08684); experiment: Cytochrome P450 family 3 subfamily A member 4 (CYP3A4) small molecule antagonists: luciferase qHTS assay (AID 1645841; active = well fitted curve in the direction sought with a large enough effect in the repeat runs; an effect the other way counts as inactive or inconclusive; also: nearly all actives have a fitted effect of over 45% in size)
Chain of Cytochrome P450 3A4 (Homo sapiens) (P08684 whole entry, looked up): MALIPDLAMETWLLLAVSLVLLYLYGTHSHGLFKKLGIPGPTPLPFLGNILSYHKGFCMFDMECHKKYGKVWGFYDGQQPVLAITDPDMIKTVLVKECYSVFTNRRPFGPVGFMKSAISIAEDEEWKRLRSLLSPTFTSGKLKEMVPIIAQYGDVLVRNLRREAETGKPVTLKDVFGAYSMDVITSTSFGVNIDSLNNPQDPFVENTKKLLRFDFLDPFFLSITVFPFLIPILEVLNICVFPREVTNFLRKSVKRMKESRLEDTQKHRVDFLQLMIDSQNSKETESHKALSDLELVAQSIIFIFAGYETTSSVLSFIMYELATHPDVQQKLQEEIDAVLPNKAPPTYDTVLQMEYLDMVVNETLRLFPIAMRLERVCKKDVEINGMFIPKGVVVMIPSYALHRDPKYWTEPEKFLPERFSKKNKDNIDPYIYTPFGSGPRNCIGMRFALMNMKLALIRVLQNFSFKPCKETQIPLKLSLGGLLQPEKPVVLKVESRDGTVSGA
Method in brief: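 Luminescent CYP3A4 activity readout: compounds plus enzyme-substrate mix 10 min at room temperature, reaction started with NADPH regenerating system for 1 h, stopped with detection reagent, read after 20 min. Ketoconazole served as control.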

[11] = molecular target: Cytochrome P450 2C9 (Homo sapiens) (UniProt P11712); experiment: Cytochrome P450 family 2 subfamily C member 9 (CYP2C9) small molecule antagonists: luciferase biochemical (cell-free) qHTS assay (AID 1645842; active = well fitted curve in the direction sought with a large enough effect in the repeat runs; an effect the other way counts as inactive or inconclusive; also: nearly all actives have a fitted effect of over 55% in size; also: potency is read from the fitted curve at half-maximal effect)
Chain of Cytochrome P450 2C9 (Homo sapiens) (P11712 whole entry, looked up): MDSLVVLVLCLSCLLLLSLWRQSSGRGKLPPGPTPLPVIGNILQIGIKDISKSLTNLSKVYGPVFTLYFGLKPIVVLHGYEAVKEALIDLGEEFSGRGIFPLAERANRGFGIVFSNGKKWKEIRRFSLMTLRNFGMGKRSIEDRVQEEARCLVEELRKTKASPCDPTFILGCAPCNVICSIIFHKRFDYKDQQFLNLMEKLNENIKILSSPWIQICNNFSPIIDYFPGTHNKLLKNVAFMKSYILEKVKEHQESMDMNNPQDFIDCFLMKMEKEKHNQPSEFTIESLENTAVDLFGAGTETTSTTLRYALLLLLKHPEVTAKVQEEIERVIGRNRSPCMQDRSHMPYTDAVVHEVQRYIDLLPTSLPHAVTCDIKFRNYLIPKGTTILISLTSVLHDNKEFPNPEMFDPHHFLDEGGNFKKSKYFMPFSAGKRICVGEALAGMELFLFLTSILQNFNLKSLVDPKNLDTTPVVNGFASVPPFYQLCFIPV
Method in brief: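 P450-Glo CYP2C9 system: proluciferin substrate with enzyme in mix containing 0.4% BSA, 10 min at room temperature, then NADPH regeneration solution added and incubated 1 h at 37C. Detection reagent stopped reaction; luminescence read after 20 min as RLU.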

[12] = Cytotoxicity counterscreen for inhibitors of SARS-CoV-2 cell entry (AID 1645845); also: nearly all actives have a fitted effect of over 50% in size
Method in brief: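 ATP-content luminescence (ATPLite 1step, 15 min RT) read after 48 h compound exposure of Expi293F cells stably expressing human ACE2; normalized to cells-only wells and media-only wells.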

[13] = Confirmatory qHTS for VERO E6 Cytotoxicity Assay: Counterscreen for SARS-CoV-2 CPE Assay (AID 1508605); also: series mostly up to about 20 µM; nearly all actives have a fitted effect of over 60% in size
[14] = Confirmatory qHTS to identify inhibitors of SARS-CoV-2 cell entry (AID 1645844); also: nearly all actives have a fitted effect of over 45% in size; also: potency is read from the fitted curve at half-maximal effect
Method in brief: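 Luminescence entry read-out after 48 h: spike-pseudotyped MLV particles (Wuhan-Hu-1, 19-aa C-terminal truncation) added to compound-pretreated (1 h) HEK293-ACE2 cells; Data were normalised to bald PP and spike PP wells.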

## CCCSc1ccc2nc(NC(=O)OC)[nH]c2c1
[1]
  Potency: inactive
[2]
  Potency: inactive
[3]
  Potency: inactive

## CC#C[C@]1(O)CC[C@H]2[C@@H]3CCC4=CC(=O)CCC4=C3[C@@H](c3ccc(N(C)C)cc3)C[C@@]21C
[1]
  Potency: inactive
[2]
  Potency: inactive
[3]
  Potency: inactive
[4]
  Potency: inactive

## O=[N+]([O-])c1cc([As](=O)(O)O)ccc1O
[1]
  Potency: inactive
[2]
  Potency: inactive
[3]
  Potency: inactive
[4]
  Potency: inactive
[5]
  Potency: inactive
[6]
  Potency: inactive
[7]
  outcome: inactive
[8]
  Potency: inactive
[9]
  Potency: inactive
[10]
  outcome: inactive
[11]
  Potency: inactive
[12]
  Potency: inactive

## O=C1c2c(O)ccc(O)c2C(=O)c2c(NCCNCCO)ccc(NCCNCCO)c21
[1]
  Potency: inactive
[2]
  Potency: 25.1 µM (active)

## CN1C[C@H]2c3ccccc3Oc3ccc(Cl)cc3[C@@H]2C1
[1]
  Potency: inactive

## Cc1ccc(-c2cc(C(F)(F)F)nn2-c2ccc(S(N)(=O)=O)cc2)cc1
[1]
  Potency: inactive
[2]
  Potency: inactive
[3]
  Potency: inactive
[4]
  Potency: inactive
[13]
  Potency: inactive
[12]
  Potency: inactive

## CC(C)OC(=O)C(C)(C)Oc1ccc(C(=O)c2ccc(Cl)cc2)cc1
[1]
  Potency: inactive

## NC(=O)C(c1ccccc1)(c1ccccc1)[C@@H]1CCN(CCc2ccc3c(c2)CCO3)C1
[1]
  Potency: inactive
[2]
  Potency: inactive
[3]
  Potency: inactive
[4]
  Potency: inactive

## COc1cc2c(c(OC)c1OC)-c1ccc(OC)c(=O)cc1[C@@H](NC(C)=O)CC2
[1]
  Potency: inactive
[2]
  Potency: inactive
[3]
  Potency: inactive

## O=C(NCCN1CCOCC1)c1ccc(Cl)cc1
[1]
  Potency: inactive
[2]
  Potency: inactive
[3]
  Potency: inactive
[4]
  Potency: inactive

## CO/N=C(\C(=O)N[C@@H]1C(=O)N2C(C(=O)O)=C(CSc3nc(=O)c(O)nn3C)CS[C@H]12)c1csc(N)n1
[1]
  Potency: inactive
[2]
  Potency: inactive
[3]
  Potency: inactive
[4]
  Potency: inactive

## CC[C@]1(O)C[C@@H]2CN(CCc3c([nH]c4ccccc34)[C@@](C(=O)OC)(c3cc4c(cc3OC)N(C)[C@H]3[C@@](O)(C(=O)OC)[C@H](OC(C)=O)[C@]5(CC)C=CCN6CC[C@]43[C@@H]65)C2)C1
[1]
  Potency: inactive
[2]
  Potency: inactive
[3]
  Potency: inactive
[4]
  Potency: inactive
[14]
  Potency: 0.0764 µM (active)

## CC1(C)S[C@@H]2[C@H](NC(=O)C(C(=O)O)c3ccccc3)C(=O)N2[C@H]1C(=O)O (some centres not stated)
[1]
  Potency: inactive
[2]
  Potency: inactive
[3]
  Potency: inactive
[4]
  Potency: inactive
[12]
  Potency: inactive

## CNC1(C)C2CCC(C2)C1(C)C (configuration not stated)
[1]
  Potency: inactive
[2]
  Potency: inactive
[3]
  Potency: inactive
[4]
  Potency: inactive
[12]
  Potency: inactive

## C[C@H]1[C@H](NC(=O)/C(=N/OC(C)(C)C(=O)O)c2csc(N)n2)C(=O)N1S(=O)(=O)O (stereo in doubt)
[1]
  Potency: inactive
[2]
  Potency: inactive
[3]
  Potency: inactive
[4]
  Potency: inactive
[12]
  Potency: inactive

## CCCCOCCOCCOCc1cc2c(cc1CCC)OCO2
[1]
  Potency: inactive
[2]
  Potency: inactive
[3]
  Potency: inactive
[4]
  Potency: inactive
[12]
  Potency: inactive

## CCC(C(N)=O)N1CCCC1=O (configuration not stated)
[1]
  Potency: inactive
[2]
  Potency: inactive
[3]
  Potency: inactive
[4]
  Potency: inactive
[5]
  Potency: inactive
[6]
  Potency: inactive
[7]
  outcome: inactive
[8]
  Potency: inactive
[9]
  Potency: inactive
[11]
  Potency: inactive
[12]
  Potency: inactive

## CC(C)NCC(O)c1ccccc1Cl (configuration not stated)
[1]
  Potency: inactive
[2]
  Potency: inactive
[3]
  Potency: inactive
[4]
  Potency: inactive
[5]
  Potency: inactive
[6]
  Potency: inactive
[8]
  Potency: inactive
[9]
  Potency: 11 µM (active)
[11]
  Potency: inactive
[12]
  Potency: inactive

## CCCc1cc(=O)[nH]c(=S)[nH]1
[1]
  Potency: inactive
[2]
  Potency: inactive
[3]
  Potency: inactive
[4]
  Potency: inactive
[14]
  Potency: inactive
[12]
  Potency: inactive

## Oc1ccc(Cl)cc1Cc1ccccc1
[1]
  Potency: inactive
[2]
  Potency: inactive
[3]
  Potency: inactive
[4]
  Potency: inactive
[5]
  Potency: inactive
[6]
  Potency: inactive
[7]
  outcome: inactive
[9]
  Potency: 29.4 µM (active)
[11]
  Potency: 9.31 µM (active) and 12.3 µM (active)
[12]
  Potency: inactive

## Cc1cnc(C(=O)NCCc2ccc(S(=O)(=O)NC(=O)NC3CCCCC3)cc2)cn1
[1]
  Potency: inactive
[2]
  Potency: inactive
[3]
  Potency: inactive
[4]
  Potency: inactive
[12]
  Potency: inactive

## CN1CCN(C(=O)O[C@H]2c3nccnc3C(=O)N2c2ccc(Cl)cn2)CC1
[1]
  Potency: inactive
[2]
  Potency: inactive
[3]
  Potency: inactive
[4]
  Potency: inactive
[5]
  Potency: inactive
[6]
  Potency: inactive
[7]
  outcome: inactive
[8]
  Potency: inactive
[11]
  Potency: inactive
[12]
  Potency: inactive

## CCc1c2c(nc3ccc(OC(=O)N4CCC(N5CCCCC5)CC4)cc13)-c1cc3c(c(=O)n1C2)COC(=O)[C@]3(O)CC
[1]
  Potency: inactive
[2]
  Potency: inactive
[3]
  Potency: 10 µM (active)
[4]
  Potency: inactive
[14]
  Potency: 0.136 µM (active)
[12]
  Potency: inactive

## CC(C)=CC1C(C(=O)OCc2cccc(Oc3ccccc3)c2)C1(C)C (configuration not stated)
[1]
  Potency: inactive
[2]
  Potency: inactive
[3]
  Potency: inactive
[4]
  Potency: inactive
[5]
  Potency: inactive
[6]
  Potency: inactive
[7]
  outcome: inactive
[8]
  Potency: inactive
[11]
  Potency: 3.89 µM (active)
[12]
  Potency: inactive

## OCCOc1ccccc1
[1]
  Potency: inactive
[2]
  Potency: inactive
[3]
  Potency: inactive
[4]
  Potency: inactive
[5]
  Potency: inactive
[6]
  Potency: inactive
[8]
  Potency: inactive
[9]
  Potency: inactive
[11]
  Potency: inactive
[12]
  Potency: inactive

## N[C@@H](Cc1ccc(N(CCCl)CCCl)cc1)C(=O)O
[1]
  Potency: 31.6 µM (active)
[2]
  Potency: inactive
[3]
  Potency: inactive
[4]
  Potency: inactive
[6]
  Potency: inactive
[7]
  outcome: inactive
[8]
  Potency: inactive
[9]
  Potency: 19.5 µM (active)
[14]
  Potency: 0.681 µM (active)
[12]
  Potency: inactive

## CC(=O)Nc1cc([As](=O)(O)O)ccc1O
[1]
  Potency: inactive
[2]
  Potency: inactive
[3]
  Potency: inactive
[4]
  Potency: inactive
[5]
  Potency: inactive
[6]
  Potency: inactive
[8]
  Potency: inactive
[9]
  Potency: inactive
[11]
  Potency: inactive
[12]
  Potency: inactive
